Bioassay records deposited in PubChem by several laboratories.
Only some compounds are listed: those with a hit (about 0.44% of all), similar ones and a draw of the others.
RmlC RmlD mix: mixture blocks RmlC and RmlD coupled enzyme activity; RmlC/RmlD coupled enzyme inhibition, 384-well mixture HTS; inhibition, % at 5.5 µM; 110,000 tested, 0.39% active; AID 1532; in the data active = inhibition above about 30%, passing the limit was not always enough
YopH inh: blocks Yersinia enterocolitica YopH tyrosine phosphatase; 140,000 tested, 0.16% active; fluorescence Ex485/Em525; inhibition, % (test concentration not listed); in the data active = inhibition above about 50%
Large screens that a line does not name were inactive.

CCOC(=O)c1cc2c(=O)n3ccccc3nc2n(Cc2ccccc2)c1=N	RmlC RmlD mix 30.7
Cc1c(N=C(N)/N=C(\N)Nc2ccc(Br)cc2)c(=O)n(-c2ccccc2)n1C	none (no result: RmlC RmlD mix)
COCCCn1c(N)c(C(=O)OCCOC)c2nc3ccccc3nc21	YopH inh 51
COc1ccc(CCC(=O)N2CCCSC2=Nc2ccc(C(C)=O)cc2)cc1	none (no result: RmlC RmlD mix)
c1csc(-c2csc3ncnc(NCCCN4CCOCC4)c23)c1	none
COC(=O)C[C@H]1c2cc(C(F)(F)F)ccc2S(=O)(=O)N1C(C)(C)C	none (no result: YopH inh)
CCN(CC(=O)NCc1ccccn1)S(=O)(=O)c1ccc(Cl)cc1	none
CN(C(=O)NC(=O)C1=C(N2CCOCC2)/C(=C/c2ccccc2)CC1)S(C)(=O)=O	RmlC RmlD mix 135.2
CC(=O)N=c1c(C#N)cc2c(=O)n3ccccc3nc2n1Cc1ccccc1	none (no result: RmlC RmlD mix)
CNC(=O)c1cc2c(=O)n3cccc(C)c3nc2n(C(C)C)c1=N	RmlC RmlD mix 89
CC(C)CC1(C(=O)NCc2cc(F)cc(C(F)(F)F)c2)C=CCN1C(=O)c1ccccc1 (stereo not drawn)	none
CCOC(=O)c1cnn2c(C(F)(F)F)cc(-c3ccccc3)nc12	none
Cc1c(N2C(=O)/C(=C3/C(=O)N(C)c4ccccc43)SC2=S)c(=O)n(-c2ccccc2)n1C	none
CCn1c(COc2ccc(C)cc2)nnc1SCc1nc2ccccc2[nH]1	none
c1ccc(-c2csc3ncnc(NCCCN4CCOCC4)c23)cc1	YopH inh 51
COc1ccc(Cc2nccc3cc(OC)c(OC)cc23)cc1OC	YopH inh 67
COC(=O)c1ccc(Cl)c(NC(=O)CN2CCN(Cc3ccccc3)CC2)c1	YopH inh 64
CCOC(=O)c1c(NC(=O)COC(=O)c2cc(OC)c(OC)cc2[N+](=O)[O-])sc(C)c1C	none (no result: RmlC RmlD mix)
Cc1cc(=O)oc2cc(OCC(=O)OCC(=O)NCc3ccc4c(c3)OCO4)ccc12	RmlC RmlD mix 36.7
CCN(CC)C(=O)/C(=C\c1cccc([N+](=O)[O-])c1)NC(=O)c1ccco1	none (no result: RmlC RmlD mix)
COC(=O)c1cccc(NC(=O)CN2CCN(Cc3ccccc3)CC2)c1	none
O=C(CSCc1ccc(Cl)cc1)NCc1ccccn1	none (no result: RmlC RmlD mix)
CCCC(=O)Nc1cc(OC)c(OC)cc1C(=O)O	none
CC(C)n1nc(Cc2cccc3ccccc23)c(C#N)c1N	none (no result: YopH inh)
CNc1nc(SCc2ccccc2Cl)nc2c1CCCC2	none
O=C(NC(C(=O)O)c1ccccc1)c1ccc(S(=O)(=O)N2CCOCC2)cc1 (stereo not drawn)	YopH inh 50.3
COc1ccc(CN=C2NC(=O)CC(C(=O)Nc3ccccc3C)S2)cc1 (stereo not drawn)	none (no result: RmlC RmlD mix)
COc1cc(C(=O)Nc2sc3c(c2C(=O)NCc2ccco2)CCCC3)cc(OC)c1OC	none
CC(Cc1cccs1)NC(=O)Nc1ccc(Cl)c(Cl)c1 (stereo not drawn)	none (no result: RmlC RmlD mix)
NC(=O)c1cc[n+](CC2=C(C(=O)O)N3C(=O)[C@@H](NC(=O)C(c4ccccc4)S(=O)(=O)[O-])[C@H]3SC2)cc1 (stereo partly drawn)	none
CCO/C=C1\C(=O)N(c2ccccc2)C(=O)c2ccccc21	RmlC RmlD mix 186.0, YopH inh 89.1
CCN(C)c1ccc(/C=N\n2nnnc2N)cc1	RmlC RmlD mix 71
COc1ccc(-c2cc3nc4n(c(=O)c3s2)CCC4)cc1	RmlC RmlD mix 50
Nc1nnnn1/N=C/c1ccc(O)cc1	none
CN1CCc2c(sc3c2C(=O)NC(c2cccc(OC(=O)c4cccs4)c2)N3)C1 (stereo not drawn)	YopH inh 72 (no result: RmlC RmlD mix)
COc1ccc(Cc2c3cc(OC)c(OC)cc3cc[n+]2C)cc1OC	none (no result: YopH inh)
CC(=O)N1C(=O)/C(=C2\SC(=S)N(c3c(C)n(C)n(-c4ccccc4)c3=O)C2=O)c2ccccc21	YopH inh 99.2 (no result: RmlC RmlD mix)
COCCn1c(SCC(=O)Nc2ccc(NC(=O)c3ccco3)c(OC)c2)nc2ccccc2c1=O	none
O=C1NC2(CCCC2)N=C1c1ccc(Cl)cc1	none
O=C1CC(N(O)c2ccccc2)C(=O)N1Cc1ccccc1 (stereo not drawn)	YopH inh 57
CC(C)CNC(=O)c1cccc(NC(=O)Cc2ccc(Cl)cc2)c1	none (no result: RmlC RmlD mix)
CCOC(=O)c1sc(NC(=O)CCN2C(=O)c3cccc([N+](=O)[O-])c3C2=O)c(C(=O)OCC)c1C	none
CCO/C=C1/C(=O)N(CC)c2ccccc21	none (no result: RmlC RmlD mix)
O=C1C=CC(=O)C(C2=C3C(=O)N(CCc4ccccc4)CC(=O)N3CCC2)=C1	YopH inh 66.8 (no result: RmlC RmlD mix)
CCCCCCc1nc2ccccc2c(=O)n1NC(=O)c1c(O)c2cccc3c2n(c1=O)CC3	none (no result: RmlC RmlD mix)
c1ccc(Cn2cc(CSc3ccccc3)nn2)cc1	none (no result: YopH inh)
CCOC(=O)c1cc2c(=O)n3cccc(C)c3nc2n(C)c1=N	none (no result: RmlC RmlD mix)
O=C(CN1CCN(Cc2ccccc2)CC1)N1CCCc2c1c(=O)oc1ccc(O)cc21	none (no result: RmlC RmlD mix)
CCS(=O)(=O)n1nc(-c2ccccc2)nc1SC	none
COc1cc(-c2nc3cnccn3c2Nc2ccc(C)cc2)ccc1O	none
Cc1csc(N2CCc3ccccc32)n1	YopH inh 54
